Assay outcomes (PubChem)
D2 antag = HTS Assay for Allosteric Antagonists of the Human D2 Dopamine Receptor: Primary Screen for Antagonists | HEK293 TREx D2 cells, calcium flux, dopamine EC80 | inhibition, % at 10 µM | 340,000 tested, 2% active; in the data active means inhibition above about 30%; inactive means below that, where a call was filed
Target sequence (P14416 whole entry, looked up): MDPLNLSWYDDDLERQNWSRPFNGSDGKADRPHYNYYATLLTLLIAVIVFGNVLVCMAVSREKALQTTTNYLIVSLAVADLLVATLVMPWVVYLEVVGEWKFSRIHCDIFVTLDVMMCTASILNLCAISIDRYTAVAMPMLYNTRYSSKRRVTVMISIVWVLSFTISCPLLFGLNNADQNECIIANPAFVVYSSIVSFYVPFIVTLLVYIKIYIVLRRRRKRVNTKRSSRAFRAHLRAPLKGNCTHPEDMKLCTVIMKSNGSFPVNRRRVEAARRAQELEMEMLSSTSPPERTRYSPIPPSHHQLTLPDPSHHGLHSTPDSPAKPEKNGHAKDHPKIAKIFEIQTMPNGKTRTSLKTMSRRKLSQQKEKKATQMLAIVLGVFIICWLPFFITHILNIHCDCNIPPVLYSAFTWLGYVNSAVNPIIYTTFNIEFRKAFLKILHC
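Compounds are added to dye-loaded, induced HEK293 T-REx cells coupled to calcium release via D2; after a 3 min kinetic read an EC80 dopamine stimulus is given and fluorescence is recorded for 3 more min.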
D2 PAM-1 = HTS Assay for Positive Allosteric Modulators of the Human D2 Dopamine Receptor: Primary Screen for Potentiators. D(2) dopamine receptor (Homo sapiens), P14416. HEK293 T-REx D2, calcium flux, EC20 dopamine potentiation. potentiation, % at 10 µM. 340,000 tested, 0.34% active. AID 485347, 2010;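 active means potentiation over 3 SD above the plate norm, cut at about 30% in these data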
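Primary screen. Calcium kinetics in induced HEK293 T-REx D2 cells: compound pre-addition 180 s, EC20 dopamine, 180 s more.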
D2 ag-1 = Beta-Arrestin HTS for Positive Allosteric Modulators of the Human D2 Dopamine Receptor: Agonists. D(2) dopamine receptor (Homo sapiens), P14416. DiscoveRx PathHunter D2 beta-arrestin, luminescence, 90 min; 100% = 57 uM dopamine signal. activation, % (test concentration not listed). 360,000 tested, 0.084% active; in the data active means activation above about 40%
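Agonist mode: compounds alone added to overnight-plated D2 PathHunter cells for 90 min at 37 C, with 57 uM final dopamine (EC100) defining full response. Beta-arrestin recruitment detected by chemiluminescent reagent, read after 1 h at ambient temperature.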
D2 ag-2 = HTS Assay for Allosteric Agonists of the Human D2 Dopamine Receptor: Primary Screen for Agonists. activation, % at 2 µM. 340,000 tested, 0.53% active. AID 485358, 2010. HEK293 T-REx D2 cells, calcium flux agonist mode. D(2) dopamine receptor (Homo sapiens), P14416;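 active means activation over 3 SD above normal in the single-dose calcium agonist read, cut at about 30% in these data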
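HEK293 Trex D2 cells, tetracycline-induced, o/n 30 C 5% CO2; no-wash Ca dye, RT 30–90 min; 10-cycle baseline, 23 nl cpd added, kinetic Ca read 180 s; agonist hits = positive Ca response.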
D2 PAM-2 = Beta-Arrestin HTS for Positive Allosteric Modulators of the Human D2 Dopamine Receptor: Potentiators. D(2) dopamine receptor (Homo sapiens), P14416. DiscoveRx D2 beta-arrestin cells, luminescence, 90 min; 100% = 57 uM dopamine signal. potentiation, % (concentration not given with the values). 360,000 tested, 0.23% active. AID 624464, 2012; in the data active means potentiation above about 50%
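PathHunter D2 cells, attached overnight at 37 deg C, received compound in DMSO plus dopamine at EC20 (50 nM final) for 90 min at 37 deg C. Beta-arrestin recruitment was read as luminescence after 1 h with detection reagent at ambient temperature.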
Of the large screens only hits and unclear results are named; the others gave an inactive call; ! = not confirmed by another sample. Only some compounds are listed: those with a hit (about 2.4% of all), similar ones and a draw of the others.

CCc1nnc(NC(=O)CN2CCC(O)(c3ccccc3OC)CC2)s1	none
CN1CCN(c2ccccc2/C=C2/C(=O)Nc3ccccc32)CC1	D2 antag 37
CCOc1ccc(CNC(=O)C2CCN(C(=O)N3CC(CC)Oc4ccc(C)cc43)CC2)cc1OC (configuration not stated)	none (no result: D2 antag, D2 ag-1, D2 PAM-2)
O=C(N/C(=C/c1ccc(Br)cc1)C(=O)N1CCOCC1)c1ccc(Br)o1	D2 PAM-1 86
Cc1cc(=O)n2nc(N3CCCC(C(=O)NCc4ccco4)C3)sc2n1 (configuration not stated)	D2 antag 36
COc1cccc(C(=O)C2CCCN(C/C=C/c3ccccc3OC)C2)c1 (configuration not stated)	none
COc1cc(C(=O)NCC(c2cccs2)N(C)C)cc(Cl)c1OC(C)C (configuration not stated)	D2 antag 34.5
O=C(CCc1ccccc1)NNC(=O)Nc1ccccc1	D2 antag 44
O=C(Nc1ccc2c(c1)OCO2)NC1CCN(Cc2ccccc2)CC1	D2 antag 46
Cc1c(Cl)cccc1NC(=O)CC1NCCNC1=O (configuration not stated)	D2 antag 34
CCCNC(=O)Cn1c(=O)cc(C)c2c(C)nn(-c3cccc(F)c3)c21	none (no result: D2 antag, D2 ag-1, D2 PAM-2)
CC1(C)Cc2c(sc3nc[nH]c(=O)c23)CO1	none
CCOC(=O)c1cccc(NC(=O)CCn2c(=O)oc3ccccc32)c1	D2 antag 32
CCOC(=O)c1c(NC(C)=O)sc2c(O)c(Br)cc(Br)c12	D2 antag 36
COc1ccccc1N1CCN(C(=O)c2cnn(-c3cccc(Cl)c3)c2C2CCN(C(=O)OC(C)(C)C)CC2)CC1	none (no result: D2 antag, D2 ag-1, D2 PAM-2)
CCOc1ccc(OCCSc2nc3ccccc3[nH]2)cc1	D2 PAM-1 32.2
Cc1cnn(C(=O)c2cc(-c3ccccc3)nc3ccccc23)c1	D2 antag 55
CC(=O)Nc1ccc(SCCN2CC[C@@H](O)CCC2=O)cc1	none
COc1cccc(-n2sc3c(c2=S)-c2cc(OC)ccc2NC3(C)C)c1	none
CC(C)(C)NC(=O)C1CCCN(S(=O)(=O)c2ccc(-n3cnnn3)cc2)C1 (configuration not stated)	D2 antag 32
CCOC(=O)c1cc(C)n(CC2CCC(C(=O)Nc3cccc(C)c3)CC2)c1C (configuration not stated)	none (no result: D2 antag, D2 ag-1, D2 PAM-2)
O=C(NCCO)c1ccc(-c2nnc(Nc3ccc(OC(F)(F)Cl)cc3)c3ccccc23)cc1	none (no result: D2 antag, D2 ag-1, D2 PAM-2)
Cc1ccccc1NC(=O)c1sc(Cl)nc1-c1ccccc1	D2 antag 30.7
Cc1cc(C)cc(NC(=O)CSc2nc(-c3ccccc3)c3cc(F)ccc3n2)c1	none (no result: D2 antag, D2 ag-1, D2 PAM-2)
COc1ccc2c(c1)c1nc3ccccc3nc1n2CCn1c(=O)oc2ccccc21	D2 antag 34
CC(C)c1nn2c(=O)cc(COC(=O)c3ccccc3NC(=O)c3cccc(Cl)c3)nc2s1	none (no result: D2 antag, D2 ag-1, D2 PAM-2)
CC(C)(C)OC(=O)N1CCC(c2c(C(=O)N3CCN(c4ccccc4F)CC3)cnn2-c2ccccc2Cl)CC1	none (no result: D2 antag, D2 ag-1, D2 PAM-2)
CC1CCCCN1Cc1c(C#N)c2ccccc2n1C (configuration not stated)	D2 antag 40.2
CN1CCC/C1=C/C=C1\SC(=S)NC1=O	D2 ag-2 50
COC(=O)c1ccc(Nc2nc(-c3ccccc3Cl)nc3ccccc23)cc1	none (no result: D2 antag, D2 ag-1, D2 PAM-2)
COc1cccc(CNC(=O)CCC2CCCN(C(=O)c3cc(C)on3)C2)c1 (configuration not stated)	none
CCCC(=O)N1CCc2cc(-c3nc(N)sc3C)ccc21	none
CC(=O)N1CCN(S(=O)(=O)c2cccc(C(=O)Nc3ccc(C)cn3)c2)CC1	none
Cc1cc(C)cc(NC(=O)c2cc(C)nc3c2c(C)nn3-c2ccccc2)c1	none (no result: D2 antag, D2 ag-1, D2 PAM-2)
COc1ccc(S(=O)(=O)N2CCN(C3CCCCCCC3)CC2)cc1	D2 antag 34.3!
O=C(Nc1nc2n(n1)C(c1ccccc1)C=C(c1ccccc1)N2)c1ccccc1 (configuration not stated)	none (no result: D2 antag, D2 ag-1, D2 PAM-2)
CC1CCC(NC(=O)COC(=O)CSc2ccc(C(N)=O)cc2[N+](=O)[O-])CC1 (configuration not stated)	none
CCOc1ccc(NC(=O)Cn2cc(C(=O)c3ccccc3)c(=O)c3cc4c(cc32)OCCO4)cc1	none (no result: D2 antag, D2 ag-1, D2 PAM-2)
Nc1c(-c2nc(-c3ccccc3)cs2)c2ccccn2c1C(=O)c1ccc2c(c1)OCO2	none (no result: D2 antag, D2 ag-1, D2 PAM-2)
O=C(NNc1nc2c(F)cc(F)cc2s1)C1=COCCO1	D2 antag 39
C=CCOc1ccccc1CN1CCC(C(=O)Nc2cccc(-c3ccn[nH]3)c2)CC1	D2 antag 92.4
COc1ccc(Nc2nn3c(=O)c4cc5c(cc4nc3s2)OCO5)c(OC)c1	none (no result: D2 antag, D2 ag-1, D2 PAM-2)
CCN(CC)Cc1ccccc1CNC(=O)c1cccc(S(=O)(=O)Nc2ccc3c(c2)OCO3)c1	D2 antag 74
CC(=O)N1CCN(C(=S)c2ccc([N+](=O)[O-])cc2)CC1	D2 antag 48
CCOC(=O)N1CCN(C(=O)c2cc(C)no2)CC1	D2 PAM-1 30
CCOc1cc(-c2nnc(SCC(=O)NCc3ccccc3)nc2-c2ccc(OC)c(OCC)c2)ccc1OC	none (no result: D2 antag, D2 ag-1, D2 PAM-2)
COCCSc1ccccc1C(=O)N1CCCC(C)C1 (configuration not stated)	none
COc1ccc(C(CC(=O)Nc2ccc(OC)c(OC)c2)N2Cc3ccccc3C2=O)cc1 (configuration not stated)	none (no result: D2 antag, D2 ag-1, D2 ag-2, D2 PAM-2)
CN(C)S(=O)(=O)c1cccc(NC(=O)c2ccc(OC(F)(F)F)cc2)c1	D2 antag 46
Cc1ccc(N2CCn3c2nc2c3c(=O)n(C/C=C/c3ccccc3)c(=O)n2C)cc1C	none (no result: D2 antag, D2 ag-1, D2 PAM-2)
Cc1ccc(C(C)C)c(OCc2n[nH]c(=S)o2)c1	none
COc1ccc(C2=Nn3c(nnc3-c3ccccc3)SC2)cc1OC	none
Cc1ccc(C(C)C)c(OCc2nc(-c3nonc3N)no2)c1	D2 antag 33
CCCn1c(SCC(=O)Nc2nnc(CC)s2)nnc1-c1ccco1	D2 PAM-1 37.5
COc1ccc(-c2nc(CCNC(=O)c3c(F)cccc3Cl)cs2)cc1	none (no result: D2 antag, D2 ag-1, D2 PAM-2)
Cc1cccc2c1N(CCOc1ccccc1Cl)C(=O)C2=O	D2 antag 30
O=c1c2ccsc2ncn1Cc1ccc(Cl)cc1	D2 antag 38.0
Cc1ccnc(NC(=O)CC(NC(=O)c2ccccc2Cl)c2ccccc2)c1 (configuration not stated)	none
N#Cc1cc(S(=O)(=O)c2ccccc2)c(N)[nH]c1=O	D2 antag 85.6
Cc1ccccc1NC(=O)c1c(C)oc2ccc(O)c(CN3CCOCC3)c12	none (no result: D2 antag, D2 ag-1, D2 PAM-2)
